The list is not random: actives were taken first. Their share in the collection is about 2.4%.
TDP1 inh = blocks human tyrosyl-DNA phosphodiesterase 1; Q9NUW8; recombinant TDP1, AlphaScreen DNA substrate cleavage; Potency, µM (doses to about 130 µM), for the others: at the top dose activity change, negative = inhibition, actives largely listed as inhibitors; actives 0.28% (n = 350,000); AID 485290; also: potency is read from the fitted curve at half-maximal effect; % is scaled to controls: 0 for no effect and ±100 for the full control effect; nearly all actives have a fitted effect of over 40% in size
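Enzyme-compound mixtures sat 15 min at room temperature, followed by a 5 min reaction with 15 nM final substrate and 10 min with AlphaScreen beads. Recombinant human Tdp1 was used at 1 nM final.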
Pol kappa inh-1 = DNA polymerase kappa (human) inhibition | actives 0.53% (n = 400,000) | Potency, µM (highest dose often 107 µM), without a hit: top-dose activity, negative = inhibition, most hits filed as inhibitors | AID 588579 | purified Pol kappa, fluorescent DNA synthesis assay, 10 min | Q9UBT6; also: potency is read from the fitted curve at half-maximal effect; % is scaled to controls: 0 for no effect and ±100 for the full control effect
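Here, compound and 10 nM enzyme are combined for 15 min at room temperature; adding 50 nM substrate (final) starts DNA synthesis, tracked by fluorescence at 0 and 10 min against buffer-only wells.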
Pol iota inh = DNA polymerase iota (human) inhibition; Pol iota fluorescent replication assay, 10 min; Q9UNA4; actives 1% (n = 390,000); Potency, µM (doses to about 115 µM), without a hit: at the top dose activity, negative = inhibition, hits mostly inhibitors; also: potency is read from the fitted curve at half-maximal effect
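Pol iota at 10 nM preincubated 15 min with compounds at room temperature; reaction started with fluorescent substrate, 50 nM final. Fluorescence read kinetically at 0 and 10 min; buffer-only wells as negative control.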
Pol beta inh = DNA polymerase beta (human) inhibition. AID 485314. Potency, µM (top dose mostly 114 µM), inactives show top-dose activity change, negative = inhibition, most hits filed as inhibitors. actives 1.3% (n = 340,000). P06746. Pol beta primer extension/strand displacement, fluorescence kinetic; also: potency is read from the fitted curve at half-maximal effect; % is scaled to controls: 0 for no effect and ±100 for the full control effect
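10 nM enzyme + cpd, 15 min RT; start with substrate 50 nM final; read 0 min and after 10 min RT. Corrected, normalized data; 4-parameter Hill curve fit.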
Pol eta inh-1 = blocks human DNA polymerase eta activity. Q9Y253. recombinant Pol eta, fluorescent DNA replication assay. Potency, µM (top dose mostly 114 µM), for the others: at the highest dose activity change, negative = inhibition, hits mostly inhibitors. actives 1.2% (n = 390,000). AID 588591; also: potency is read from the fitted curve at half-maximal effect; % is scaled to controls: 0 for no effect and ±100 for the full control effect
Target sequence (Q9Y253 whole entry, looked up): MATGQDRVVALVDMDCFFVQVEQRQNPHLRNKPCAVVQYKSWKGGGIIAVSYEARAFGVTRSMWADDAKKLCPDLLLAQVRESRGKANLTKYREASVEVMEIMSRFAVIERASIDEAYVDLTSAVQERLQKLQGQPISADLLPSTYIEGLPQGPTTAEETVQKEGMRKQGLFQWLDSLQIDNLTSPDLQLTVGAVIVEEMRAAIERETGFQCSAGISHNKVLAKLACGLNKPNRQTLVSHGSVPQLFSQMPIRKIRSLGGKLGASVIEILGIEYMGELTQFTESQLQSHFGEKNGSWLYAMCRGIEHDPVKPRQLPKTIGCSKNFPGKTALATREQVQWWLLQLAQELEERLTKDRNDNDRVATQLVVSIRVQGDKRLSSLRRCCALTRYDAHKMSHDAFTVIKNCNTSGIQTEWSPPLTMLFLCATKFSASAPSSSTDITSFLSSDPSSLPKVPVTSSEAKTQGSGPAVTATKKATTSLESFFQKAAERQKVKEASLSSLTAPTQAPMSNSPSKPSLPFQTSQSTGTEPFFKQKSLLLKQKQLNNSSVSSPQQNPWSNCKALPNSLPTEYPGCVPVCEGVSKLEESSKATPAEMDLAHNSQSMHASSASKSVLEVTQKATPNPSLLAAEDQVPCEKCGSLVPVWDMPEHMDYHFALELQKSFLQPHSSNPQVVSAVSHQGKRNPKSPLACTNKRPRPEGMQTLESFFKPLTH
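Pol eta at 10 nM preincubated with compounds 15 min at room temperature; reaction started with fluorescent substrate (50 nM final) and read kinetically at 0 and 10 min.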
TbPGK inh = blocks T. brucei phosphoglycerate kinase; TbPGK coupled GAPDH assay, Kinase-Glo luminescence; shares compounds with Pol kappa inh-1; Potency, µM (doses to about 57.5 µM), for the others: at the highest dose activity change, negative = inhibition, hits mostly inhibitors; actives 79% (n = 500); AID 686980; also: potency is read from the fitted curve at half-maximal effect; % is scaled to controls: 0 for no effect and ±100 for the full control effect; nearly all actives have a fitted effect of over 65% in size
POLI cherry-pick = Inhibitors of human DNA polymerase iota, confirmation; Potency, µM, most hits filed as inhibitors; shares compounds with Pol kappa inh-1; Pol iota primer extension, TAMRA/BHQ fluorescence; AID 720496; actives 77% (n = 1,500); also: potency is read from the fitted curve at half-maximal effect
GALK confirm = confirmation of human galactokinase (GALK) inhibitors; shares compounds with Pol eta inh-1; purified GALK, Kinase-Glo ATP depletion luminescence; Potency, µM (highest dose often 115 µM), without a hit: at the highest dose activity, negative = inhibition, actives largely listed as inhibitors; actives 70% (n = 150)
Redox cycling = generates H2O2 by redox cycling, flagging GALK artifacts; shares compounds with Pol eta inh-1; Phenol red-HRP H2O2 redox cycling, absorbance 600 nm; Potency, µM (doses to about 115 µM), for inactives: top-dose activity change, negative = H2O2 signal, actives largely listed as inhibitors; actives 40% (n = 150); AID 2035
HEK293 tox = counter-screen for GALK inhibitors: HEK293 cell cytotoxicity. shares compounds with Pol eta inh-1. HEK-293 viability, ATP luminescence (CellTiter-Glo), 24/48 h. Potency, µM (highest dose often 46.1 µM), for inactives: at the highest dose activity change, negative = cytotoxicity, actives largely listed as inhibitors. actives 10% (n = 170). AID 2547; also: potency is read from the fitted curve at half-maximal effect; % is scaled to controls: 0 for no effect and ±100 for the full control effect
Pol kappa inh-2 = Pol kappa (human) inhibition, cherry-pick confirmation. purified Pol-kappa, fluorescent strand-displacement substrate. shares compounds with Pol eta inh-1. actives 76% (n = 920). Potency, µM, most hits filed as inhibitors; also: potency is read from the fitted curve at half-maximal effect
Pol eta inh-2 = Pol eta (human) inhibition, cherry-pick confirmation. shares compounds with Pol eta inh-1. Pol eta primer extension, TAMRA/BHQ fluorescence, 10 min. Potency, µM, hits mostly inhibitors. actives 64% (n = 2,600). AID 720502; also: potency is read from the fitted curve at half-maximal effect
* marks the source's active call; other numbers are inactive results; ? = inconclusive; . = no result given; [ ] = dose if it differs, or a comment. Calls follow the shape of the dose curve; as a rule, active = well fitted curve in the direction sought with a large enough effect; inconclusive = small, poorly fitted or top-dose-only effect, or another doubt; inactive = no such curve, though single readings can be large; an effect the other way counts as inactive or inconclusive.

SMILES	TDP1 inh	Pol kappa inh-1	Pol iota inh	Pol beta inh	Pol eta inh-1	POLI cherry-pick	Pol eta inh-2	others
O=C(Nc1cccc(F)c1)c1ccc2c(c1)OCO2	1%	-11%	5%	-13%	8%	.	.
O=C(CCCCCn1c(=S)[nH]c2cc3c(cc2c1=O)OCO3)N1CCN(Cc2ccccc2)CC1	-1%	-10%	6%	16%	-6%	.	.
Cc1ccc2c(c1)c(=O)c1c3n2CCN(C(=O)CCl)C3CC1 (stereo not drawn)	.	-41%	?	16µM*	6.3µM*	60*	60*
O=C1/C(=C/c2ccco2)SC(=S)N1c1cccnc1	.	8.9µM*	?	1.6µM*	2.8µM*	3.8*	5.4*	TbPGK inh=3.3µM*;Pol kappa inh-2=4.7*
NC(=S)NN=Cc1ccc(-c2ccc(S(=O)(=O)Nc3ncccn3)cc2)o1	10µM*	20µM*	?	.	3.2µM*	?	9.5*	Pol kappa inh-2=?
Cc1ccc(NC(=O)N2CCc3ccccc32)cc1C	0%	-7%	26%	3%	-10%	.	.
O=Cc1ccc2oc3nc4n(c(=O)c3c(=O)c2c1)CCCS4	10µM*	20µM*	7.9µM*	8.9µM*	2.5µM*	4.7*	11*	Pol kappa inh-2=8.4*
CCOC(=O)c1ccccc1NC(=O)COC(=O)CCCOc1ccccc1	.	-7%	22%	.	-6%	.	.
COc1ccc(/C=C2\C(=O)NC(=S)N2C(=O)c2ccc(F)cc2)cc1	20µM*	-5%	?	14µM*	25µM*	84*	?	Pol kappa inh-2=67*
Cc1ccc(NC(=O)Cn2c(O)c(N=NC(N)=O)c3ccccc32)cc1	1%	4%	47%	-4%	-21%	.	.
COc1ccccc1NS(=O)(=O)c1cc(NC(=O)c2ccc3c(c2)OCCO3)ccc1C	6%	0%	?	28%	-25%	.	.	TbPGK inh=2%
CNC(=O)COC(=O)/C=C/c1ccco1	-2%	-16%	-23%	-22%	1%	.	.
CC(=C/C(=O)O)/C=C/c1ccc(Cl)o1	25µM*	25µM*	7.9µM*	13µM*	1.1µM*	21*	8.5*	TbPGK inh=15µM*
N=C1/C(=C\c2ccc(Br)o2)C(=O)N=C2SC(CC(=O)N3CCOCC3)=NN12	.	?	16µM*	28µM*	18µM*	?	24*
Cc1ccc(CN(C(=O)COc2ccc(C(C)(C)C)cc2)C2CCS(=O)(=O)C2)o1 (stereo not drawn)	1%	7%	-3%	12%	.	.	.
Cc1ccc(-c2cn3nc(N4CCCC(C(=O)Nc5ccc(F)cc5)C4)sc3n2)cc1 (stereo not drawn)	5%	-11%	-1%	-8%	-9%	.	.
O=C(CCc1ccco1)CCc1ccco1	.	?	25µM*	.	?	?	76*	Pol kappa inh-2=34*
CCNc1ccc(-c2nc(-c3ccccn3)no2)cc1[N+](=O)[O-]	11%	0%	-20%	-4%	0%	.	.
COC(=O)N1C2CC3(C)CC(=O)CC1(C)C3c1ccccc12 (stereo not drawn)	16%[12.3 µM]	.	.	.	.	.	.
CCCSc1nnc(NC(=O)CSc2sc3c(O)cc(=O)[nH]c3c2C#N)s1	0%	20µM*	8.9µM*	20µM*	3.2µM*	67*	30*	Pol kappa inh-2=11*
Cc1noc(C)c1-c1cncnc1Nc1ccccc1	.	-16%[60.1 µM]	.	.	.	.	.
CCn1c(SCC(=O)O)nc2sc3c(c2c1=O)CCC3	.	?	?	14µM*	13µM*	67*	48*
N=C1/C(=C/c2ccco2)C(=O)N=C2SC(CC(=O)N3CCCC3)=NN12	20µM*	?	16µM*	?	14µM*	38*	24*
COc1cc(F)c(S(=O)(=O)N2CCN(S(=O)(=O)c3ccc(NC(C)=O)cc3)CC2)c(F)c1	0%	.	.	.	.	.	.
C#CCOCCOCCOCCNc1nc(N2CCN(C(=O)CCCCCCCCCCNC(=O)[C@@H](CCC(=O)O)n3cc(CCCCCN)nn3)CC2)nc(N2CCN(C(=O)CCCCCCCCCCNC(=O)[C@H](CO)n3cc(CCCCCN)nn3)CC2)n1	7%	4%	-4%	.	-18%	.	.
SMILES	TDP1 inh	Pol kappa inh-1	Pol iota inh	Pol beta inh	Pol eta inh-1	POLI cherry-pick	Pol eta inh-2	others
CS(=O)(=O)c1ccc2c(c1)sc1nc(=O)c(/C=C3/C=CC(=O)C(O)=C3)c(N)n12	-10%	7.9µM*	4µM*	3.2µM*	0.79µM*	6.7*	1.5*	TbPGK inh=?;GALK confirm=19µM*;Redox cycling=?;HEK293 tox=1%
O=C1/C(=C\c2ccc(O)cc2)SC(=S)N1c1cccnc1	.	-60%	?	?	?	?	.
O=C1c2cccc(NCCNCCO)c2C(=O)c2cccc(NCCNCCO)c21	.	28µM*	45µM*	.	7.1µM*	19*	.	Pol kappa inh-2=19*
OC[C@@H]1CCC[C@@H](n2cnc3c(=S)nc[nH]c32)O1	1%	-19%	11%	.	.	.	.
CCOC(=O)CN1C(=O)S/C(=C\c2ccc(-c3ccc(C(=O)O)c(Cl)c3)o2)C1=O	8.9µM*	40µM*	20µM*	?	10µM*	?	30*	Pol kappa inh-2=17*
O=C(C1COc2ccccc2O1)N1CCc2ccccc21 (stereo not drawn)	.	?	45µM*	32µM*	79µM*	75*	?
O=c1c(OC2OC(CO)C(O)C(O)C2OC2OC(CO)C(O)C(O)C2O)c(-c2ccc(O)cc2)oc2cc(O)cc(O)c12 (stereo not drawn)	.	50µM*	28µM*	22µM*	11µM*	?	?
CC(C)C(CCNC(=O)CC(Cc1ccccc1)c1ccco1)c1ccco1 (stereo not drawn)	-7%	?	?	32µM*	79µM*	.	85*	Pol kappa inh-2=53*

From PubChem
